Assay outcomes (PubChem)
MITF primary: inhibitors of human MITF; O75030; AlphaScreen MITF homodimerization, bead proximity signal; inhibition, % at 2.6 µM; hit rate 0.91% among 650,000; in the data active means inhibition above about 50%;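 further: 0% = vehicle wells with protein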
FBW7 act: human FBW7 E3 ligase activation, primary screen; Q969H0; AlphaScreen FBW7–phospho-cyclin E peptide binding, activator screen; normalized activity (activation), % at 26.1 µM; hit rate 0.13% among 650,000; AID 1259310; in the data active means normalized activity above about 1.9%;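 further: purified mutant Fbw7 with reduced substrate affinity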
Target sequence (Q969H0 whole entry, looked up): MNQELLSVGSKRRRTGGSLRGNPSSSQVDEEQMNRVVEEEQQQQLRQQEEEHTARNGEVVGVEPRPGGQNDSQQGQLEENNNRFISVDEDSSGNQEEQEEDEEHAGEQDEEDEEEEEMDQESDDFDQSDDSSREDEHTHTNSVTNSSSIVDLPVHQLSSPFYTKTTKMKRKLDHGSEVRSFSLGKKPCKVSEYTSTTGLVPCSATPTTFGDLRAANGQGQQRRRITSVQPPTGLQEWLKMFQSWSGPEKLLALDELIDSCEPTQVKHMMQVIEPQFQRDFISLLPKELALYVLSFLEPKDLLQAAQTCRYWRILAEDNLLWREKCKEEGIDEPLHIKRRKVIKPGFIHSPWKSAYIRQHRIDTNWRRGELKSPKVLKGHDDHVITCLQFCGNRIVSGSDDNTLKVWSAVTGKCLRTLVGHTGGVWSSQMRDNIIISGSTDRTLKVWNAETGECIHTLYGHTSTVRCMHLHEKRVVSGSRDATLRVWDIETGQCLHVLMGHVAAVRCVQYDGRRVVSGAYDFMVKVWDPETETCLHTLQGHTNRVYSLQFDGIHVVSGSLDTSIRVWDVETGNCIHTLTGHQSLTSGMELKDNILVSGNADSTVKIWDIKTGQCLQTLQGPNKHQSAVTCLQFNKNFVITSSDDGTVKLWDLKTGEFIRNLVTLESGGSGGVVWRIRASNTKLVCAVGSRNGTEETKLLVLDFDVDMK
GPR151 activ: human GPR151 activation; Q8TDV0; PathHunter beta-arrestin GPR151 cells, luminescence; activation, % at 11.2 µM; hit rate 1% among 650,000; in the data active means activation above about 4.9%;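 further: 0% = median of compound wells and 100% = cells with positive control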
TEAD-YAP block: TEAD-YAP interaction inhibition. HEK-TIYL cells, TEAD-Gal4/YAP UAS-luciferase luminescence. inhibition, % at 9.12 µM. hit rate 1.4% among 640,000. AID 1259422; in the data active means inhibition above about 32%;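 further: 0% = median of test compound wells and 100% = reference inhibitor wells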
MITF confirm: human MITF inhibition, confirmation. shares compounds with MITF primary. AlphaScreen MITF homodimerization, biotin/His-MITF beads. inhibition, % at 2.6 µM. hit rate 16% among 4,700. AID 1259372;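 active means inhibition above a cutoff derived from the DMSO control wells, cut at about 28% in these data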;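 further: 0% = MITF dimer wells with DMSO only; inhibitors lower the bead chemiluminescence by keeping MITF from dimerizing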
AlphaScreen DR: optically interferes with AlphaScreen signal in dose response; shares compounds with MITF primary; AlphaScreen optical interference counterscreen, cell-free; IC50, µM; hit rate 6% among 480; AID 1259373; call rule not given here
AlphaScreen intf2: counter-screen: compounds optically interfering with AlphaScreen | shares compounds with MITF primary | hit rate 7.6% among 4,700 | AID 1259376 | inhibition, % at 2.6 µM | LysRS AlphaScreen counterscreen, signal interference, triplicate;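 active means inhibition above a cutoff derived from the DMSO control wells, cut at about 30% in these data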
An asterisk follows results filed as active; · = no result given. This is a sample that favours compounds with a hit; in the whole collection about 3.4% have one here.

SMILES	MITF primary	FBW7 act	GPR151 activ	TEAD-YAP block	MITF confirm	AlphaScreen intf2	others
COc1cc(CN(C)CCN(C)C)cc(OC)c1	63.7*	0.0	-0.6	-2.9	1.2	-1.2
FC(F)(F)c1ccc(CN2CCN(Cc3cccnc3)CC2)cc1	80.8*	-0.2	1.1	-13.4	-6.5	-6.5
Cc1nnc(N/N=C/c2ccc(Br)cc2)[nH]c1=O	8.8	0.9	0.8	5.8	·	·
COc1ccc(OC)c(CN2CCN(C3CCCC3)CC2)c1	70.4*	0.0	-0.7	5.4	3.9	7.5
COc1ccc(C)c2sc(NC(=O)Cc3ccccc3)nc12	-10.4	0.1	0.1	8.2	·	·
Fc1ccc(C2=CC(c3ccccc3)n3nnnc3N2)cc1 (centres undefined)	-5.0	-0.1	0.6	-18.2	·	·
Cc1nn(C2CCS(=O)(=O)C2)c(Cl)c1CNCc1ccccc1 (centres undefined)	58.1*	0.0	2.0	1.9	5.0	-5.0
NC(=O)c1ccccc1NC(=S)NC(=O)/C=C/c1ccco1	53.8*	-0.1	0.8	41.2*	69.9*	-0.5	AlphaScreen DR=>6.48
Clc1ccc(CN2CCN(Cc3cccnc3)CC2)cc1	84.4*	-0.1	0.6	-5.2	8.6	11.8
Cc1ccc([N+](=O)[O-])c(OCCN2CCNCC2)c1	46.8	0.2	0.0	3.1	·	·
COc1cc(C#N)ccc1OCC(=O)NC(C)c1ccc(F)cc1 (centres undefined)	2.3	-0.1	1.2	2.5	·	·
O=C(N1CCCCCC1)C1(S(=O)(=O)c2ccc(Cl)cc2)CC1	62.3*	0.0	1.0	11.0	3.0	-1.4
CCn1ccnc1CN1CCC(n2nccc2NC(=O)CCc2ccccc2)CC1	4.7	0.0	2.7	1.7	·	·
O=[N+]([O-])c1ccccc1CN1CCN(C2CCCCCC2)CC1	74.9*	0.1	0.3	-0.3	22.5	4.0
CCNS(=O)(=O)c1ccc2c(c1)oc(=O)c1cc(S(=O)(=O)NCC)ccc12	-4.9	0.0	1.3	7.7	·	·
CSc1ccc(CN2CCN(CC3CC4C=CC3C4)CC2)cc1 (centres undefined)	62.2*	-0.2	0.2	0.6	-2.6	3.6
COc1ccc(OC)c(CN2CCN(Cc3cccc(C)c3)CC2)c1	70.0*	-0.2	0.1	2.0	0.0	0.0
CCCNc1nc(Nc2ncccn2)nc2c1ncn2-c1ccsc1	-3.3	-0.1	1.7	19.4	·	·
O=S(=O)(C1CC1)N1CCN(c2ccc(-c3ccccn3)nn2)CC1	121.5*	-1.6	-8.8	59.0*	108.1*	100.4*
Cc1sc2nc(C3CCCN(C(=O)c4ccco4)C3)[nH]c(=O)c2c1C (centres undefined)	11.7	0.1	-0.6	-30.6	·	·
O=C(Nc1ccc(N2CCOCC2)cc1)c1ccc2nc(-c3cccs3)sc2c1	54.8*	-0.1	1.1	0.7	56.5*	4.6	AlphaScreen DR=>7.76
COc1ccc(CCNC(=O)c2sc3ncnc(N4CCN(c5ccccc5OC)CC4)c3c2C)cc1OC	17.7	0.4	-0.5	14.2	·	·
COc1cc(C2C(C#N)=C(N)Oc3n[nH]c(C(C)(C)C)c32)cc(OC)c1OC(C)=O (centres undefined)	-4.7	0.0	0.1	-5.5	·	·
CN(C)S(=O)(=O)c1ccc(Cl)c(C(=O)Nc2cccc(C(=O)O)c2)c1	5.4	-0.1	0.1	11.4	·	·
COc1ccc(C(=O)NC(c2ccc(C)cc2)c2cc(Cl)c3cccnc3c2O)cc1 (centres undefined)	14.8	-0.1	0.8	10.4	·	·
SMILES	MITF primary	FBW7 act	GPR151 activ	TEAD-YAP block	MITF confirm	AlphaScreen intf2	others
Cc1cc(/C=C(\C#N)C(=O)Nc2ccc(F)cc2)c(C)n1-c1cccc(C(=O)O)c1	2.8	0.0	0.3	5.2	·	·
Clc1ccccc1CN1CCN(Cc2cccnc2)CC1	82.6*	-0.2	-0.6	-3.4	9.6	12.3
O=C(NC(=S)N1CCOCC1)c1cc(-c2ccco2)nc2ccccc12	-3.9	-0.2	2.6	3.3	·	·
COc1ccc(-c2cc(C(=O)NCCCN3CCCC3=O)ccn2)cc1	2.5	0.1	-1.1	7.9	·	·
c1ccc(Cc2nc3ccc(Nc4nccc(-c5cncc(N6CCOCC6)c5)n4)cc3o2)cc1	-7.1	-0.1	-0.4	28.8	·	·
Cc1ccc([N+](=O)[O-])c(OCCN2CCN(Cc3ccccc3)CC2)c1	63.0*	-0.1	-0.1	8.3	12.6	8.3
CCOC(=O)c1ccc(NC(=O)CSc2ccc(F)cc2)cc1	53.9*	0.1	-0.5	-2.8	4.1	12.4
CCc1nc(NCC(C)C)c2nnn(Cc3ccccc3)c2n1	61.5*	0.0	0.3	-2.6	-5.7	-2.2
CN(C)c1ccc(-c2nccnc2NS(=O)(=O)c2ccc(Cl)cc2)cc1	-10.0	-0.6	1.0	0.6	·	·
COc1ccc(NC(=S)N(CCN2CCOCC2)Cc2ccccc2F)cc1	12.8	0.4	-1.7	-25.5	·	·
COC(=O)CSc1nnc(-c2cnccn2)n1C	64.9*	-0.3	0.5	-3.6	36.0*	10.8	AlphaScreen DR=>6.48
Cc1cc(Cl)ccc1OCCn1cncn1	-0.6	0.0	-0.3	-0.2	·	·
Cc1cc(Cl)c(OCCN2CCOCC2)c(Cl)c1	61.1*	-0.2	-0.6	-7.4	-1.1	2.2
O=C1N[C@@H](CC2CCCCC2)C(=O)N2CCN(C(=O)Nc3ccccc3)C[C@H]12	77.0*	-0.2	-1.3	7.3	70.3*	-10.4	AlphaScreen DR=>6.48
COc1ccc(-c2nc3ccccc3c(=O)n2NCc2ccc(Br)cc2)cc1OC	2.1	-0.2	0.5	-17.2	·	·
CCN1CCN(CCOc2ccc([N+](=O)[O-])c(C)c2)CC1	64.9*	0.5	-0.9	-14.4	6.9	7.1
Cc1cc(OCCN2CCOCC2)ccc1C(C)C	59.5*	0.2	-1.9	-39.4	1.7	3.0
COC(CNc1cc(-c2ccccc2F)nc(C)n1)OC	-1.9	-0.1	-1.5	-20.2	·	·
CCCS(=O)(=O)N1CCN(C2CCCCC2)CC1	53.0*	-0.1	-1.7	2.6	5.5	16.8
CCN(CC)CC(=O)Nc1ccc(OC)cc1	52.0*	0.9	-0.7	-9.2	28.1*	17.8	AlphaScreen DR=>6.48
CCOC(=O)c1[nH]c(C)c(CNc2ccccc2)c1C	60.0*	-0.1	-0.9	2.2	27.3	12.1
O=C(NNC(=O)C1C2CCCCC21)C1C2CCCCC21 (centres undefined)	4.8	1.1	-1.1	-44.0	·	·
CSc1nc(N)nc(SCC(=O)Nc2ccc(C)cc2)c1C#N	3.8	0.2	-0.1	-1.2	·	·
Clc1ccc(-c2[nH]ncc2CNCc2cccnc2)cc1	58.3*	0.3	0.8	4.3	-8.8	-5.1
COc1ccc(Nc2nc(-c3cccs3)cs2)c(OC)c1	71.0*	-0.2	0.0	-66.4	4.9	13.8
COc1ccc(CCNC(=O)CN(C)S(=O)(=O)c2ccc(OC)c(C)c2)cc1	-14.9	0.1	0.3	4.4	·	·
